# Measurements reported in PubChem BioAssay AID504332 (National Center for Advancing Translational Sciences (NCATS), 2011).
# The campaign covered roughly 350,000 compounds. About 31,000 (8.9%) were called active. A call without a number means that no potency is given here. Not shown: some 15% with an inconclusive outcome. This is one part of a sample in which actives are shown more often than they occur. A number with no mark means an inactive call. Calls follow the shape of the dose curve; as a rule, active = well fitted inhibition curve with a large enough effect; inconclusive = small, poorly fitted or top-dose-only effect; inactive = no such curve, though single readings can be large or run the other way.
# Target: Histone-lysine N-methyltransferase EHMT2 (Homo sapiens) (UniProt Q96KQ7)
# Sequence (Q96KQ7 913-1193 limits assumed): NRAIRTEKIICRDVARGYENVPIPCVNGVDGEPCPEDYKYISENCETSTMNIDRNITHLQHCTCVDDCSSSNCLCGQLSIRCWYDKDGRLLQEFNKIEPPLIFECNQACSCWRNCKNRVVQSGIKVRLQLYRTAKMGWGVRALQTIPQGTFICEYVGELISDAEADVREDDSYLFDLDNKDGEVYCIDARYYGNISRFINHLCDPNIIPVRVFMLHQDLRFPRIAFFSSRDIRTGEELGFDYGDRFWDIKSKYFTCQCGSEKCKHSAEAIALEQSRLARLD
# Test: qHTS Assay for Inhibitors of Histone Lysine Methyltransferase G9a; also: nearly all actives have a fitted effect of over 75% in size
# Conditions: G9a H3K9 monomethylation, AlphaScreen, 2 h; series mostly up to 59 µM
# In short: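 Enzyme 20 nM + cpd, 15 min RT; add b-H3K9 pep 500 nM / SAM 20 uM; 2 h RT; anti-H3K9me1 Ab 0.5 ug/mL + SA donor / anti-rabbit acceptor beads 20 ug/mL each, 10 min; AlphaScreen read.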
# Potency is read from the fitted curve at half-maximal effect.
SMILES,Potency,"activity, negative = inhibition"
COc1ccc(NC(=O)CSc2nc(C)cs2)cc1,inactive,
CCOc1ccc(S(=O)(=O)N2CCC(C(=O)NCC(=O)Nc3cccc(Cl)c3C)CC2)cc1,inactive,
COc1cccc(C(=O)Nc2ccc(N3CCN(C(=O)c4ccco4)CC3)cc2)c1,inactive,
CC(=O)Nc1ccc(NC(=O)c2cc3sccc3n2Cc2ccc(F)cc2)cc1,inactive,
COc1ccc(CCC(=O)NCCc2csc(-c3ccc(Cl)cc3)n2)cc1,inactive,
CCN1C(=O)[C@@H]2[C@@H](c3ccc(-c4cccc(Cl)c4)cc3)N3CCC[C@@]3(C(=O)OC)[C@@H]2C1=O,,4.52% [at 2.33 µM]
CCOc1ccc(-n2nc3ccc(NC(=O)c4ccc(OC)c(Cl)c4)cc3n2)cc1,inactive,
O=C(Nc1ccc(N2CCCC2=O)cc1)c1cncc(Br)c1,inactive,
CN(CC#CCC(c1ccccc1)c1ccccc1)C(C)(C)C,inactive,
O=C(C1CCC(=O)N(C2CC2)C1)N1CCN(c2ccc(Cl)cc2)CC1 (stereo not given),,20.8% [at 102 µM]
O=S(=O)(O)c1nc2ccccc2n1Cc1ccc(Cl)cc1Cl,inactive,
NC(=O)NC(=O)C(OC(=O)CCNS(=O)(=O)c1ccccc1)c1ccccc1 (stereo not given),inactive,
COc1cc(C(=O)Nc2cc(C(F)(F)F)ccc2-n2cncn2)cc(OC)c1OC,,1.32% [at 102 µM]
CCN(C(=O)Cn1cc(S(=O)(=O)N2CCN(c3ccccc3F)CC2)c2ccccc2c1=O)c1ccc(C)c(C)c1,inactive,
CCC(NC(=O)C1CCCC1)c1ccc(C)cc1 (stereo not given),inactive,
CC(=O)N1CCOc2ccc(S(=O)(=O)N3CCC(C(=O)Nc4ccccc4F)CC3)cc21,inactive,
COc1ccc(S(=O)(=O)N2CCCC(C(=O)N3CCN(C)CC3)C2)cc1C (stereo not given),inactive,
COc1ccc(CNC(=O)/C(C#N)=C/c2cccc(OC)c2OC)cc1,,44% [at 0.501 µM]
Cc1ccc(C(=O)NNC(=O)c2ccncc2)cc1S(=O)(=O)N1CCCCC1,inactive,
Cc1oc2cc([N+](=O)[O-])c(O)c([N+](=O)[O-])c2c1C(=O)c1ccc(Br)cc1,17.8 µM (active),
Cc1cc(C)nc(NC(=O)C(C)N2C(=O)c3ccccc3C2=O)n1 (stereo not given),inactive,
CCCCN(CCCNC(=O)c1cc(Nc2ccccc2OC)nc2ccccc12)c1ccccc1,inactive,
COc1ccc(CC(=O)N2CC(=O)Nc3ccc(Br)cc3C2c2ccc(F)cc2)cc1OC (stereo not given),inactive,
CCCS(=O)(=O)N1CCC(n2c(C(F)(F)F)nc3cccnc32)CC1,inactive,
CCc1ccc(NC(=O)CCS(=O)(=O)c2cc3c(cc2Cl)NC(=O)CO3)cc1,inactive,

SMILES,Potency,"activity, negative = inhibition"
COc1cc(Nc2nc3ccc(Cl)cc3n3cnnc23)cc(OC)c1OC,,98.3% [at 102 µM]
Cc1ccc(Cn2c(=N)c(S(=O)(=O)c3ccc(C)cc3)cc3c(=O)n4ccccc4nc32)cc1,inactive,
Cc1ccc(CN2CC(C(=O)N3CCN(S(=O)(=O)c4ccccc4)CC3)CC2=O)cc1 (stereo not given),inactive,
O=C1C=C(c2cccc(Cl)c2O)C[C@@H](c2ccc(F)cc2)C1,,4.95% [at 0.501 µM]
CCc1nc(C)cn1S(=O)(=O)c1cc(OC)c(C)cc1C,44.7 µM (active),
COc1ccc(-c2cc(C3CCN(c4ncccc4[N+](=O)[O-])CC3)[nH]n2)cc1,50.1 µM (active),
CCCC(=O)Nc1ccc(NC(=O)c2sc3ccccc3c2Cl)cc1,inactive,
COc1ccc(-c2nnc(SC(C)C(=O)NC3CC3)o2)cc1 (stereo not given),,3.83% [at 12.7 µM]
COc1ccc(NC(=O)CCc2nnc3n(CC(C)C)c(=O)c4ccccc4n23)cc1OC,inactive,
CCOC(=O)c1[nH]c(C)c(CCC(=O)N2CCN(c3ccccc3)CC2)c1C,inactive,
Cc1ccc(/C([O-])=C(/C(=S)NCc2ccco2)[n+]2ccccc2)cc1[N+](=O)[O-],39.8 µM (active),
O=C(CSCc1ccccc1)Nc1ccccc1,,2.25% [at 2.33 µM]
Oc1ccc(-n2nnnc2SCc2c(F)cccc2Cl)cc1,inactive,
CCOC(=O)c1c(-c2ccccc2)csc1NC(=S)NC(=O)c1ccccc1,inactive,
CC(C)c1ccc(OCC(=O)N(Cc2ccc(N(C)C)cc2)C2CCS(=O)(=O)C2)cc1 (stereo not given),12.6 µM (active),
Oc1ccc(C2Nc3cccc4cccc(c34)N2)cc1,25.1 µM (active),
Cc1cc(C)cc(NC(=O)Cn2c(=O)c3ccccc3n3nncc23)c1,inactive,
CCCNC(=O)CSc1nc(Cc2ccccc2)nc2ccccc12,,13.1% [at 102 µM]
Cc1c(NC(=O)Nc2ccc(F)c(Cl)c2)c(=O)n(-c2ccccc2)n1C,inactive,
COc1cccc(CC(=O)Nc2nc(-c3ccc(OC)c(OC)c3)cs2)c1,inactive,
CCc1ccc(NC(=O)c2cnc3c(-c4ccccc4)c(C)nn3c2C)cc1,inactive,
C1=C(N2CCOCC2)/C(=C/c2nc3ccccc3[nH]2)CC1,20 µM (active),
COc1ccc(C(=O)OCC(=O)c2ccc(Cl)s2)c(OC)c1OC,inactive,
COc1ccc(C)cc1-n1nnnc1SCc1nc2ccccc2c(=O)[nH]1,inactive,
COC(=O)c1c(NC(=O)c2cccs2)sc2c1CCCC2,inactive,

SMILES,Potency,"activity, negative = inhibition"
Cc1cc(NS(=O)(=O)c2ccc3oc(=O)c4ncn(C)c4c3c2)ccc1Br,inactive,
CCCCc1nc2cc(C(=O)NCCc3cnn(C)c3)ccc2o1,,6.57% [at 102 µM]
Cc1ccccc1C(=O)Nc1cc(C)c(O)c(-c2nc3ccccc3o2)c1,inactive,
CC(=O)c1cccc(NC(=S)N2CCCC2)c1,inactive,
COc1ccc(Cc2n[nH]c(=S)n2NC(=O)Nc2ccc(C)cc2)cc1,8.91 µM (active),
Cc1ccc(OC(=O)c2cncc(Br)c2)c(C)c1,inactive,
COc1cccc(OCC(O)CNC(=O)c2oc3c(C)c(C)ccc3c2C)c1 (stereo not given),,14.5% [at 102 µM]
CCCCCC(=O)NC(=S)NNC(=O)c1ccc([N+](=O)[O-])cc1,8.91 µM (active),
Cc1nc2cc(NC(=O)Nc3cccc(F)c3)ccc2n1C,,23.6% [at 12.7 µM]
COc1cccc(C(=O)NNC(=O)c2cccc(F)c2)c1,,4.31% [at 102 µM]
O=C(CSc1n[nH]c(-c2cccnc2)n1)Nc1ccc(Cl)cc1,inactive,
Cc1cc(-c2n[nH]c(=S)n2/N=C/C(Br)=C/c2ccccc2)n[nH]1,6.31 µM (active),
CCOC(=O)c1cnc2c(C)cc(C)cc2c1Nc1ccc(N2CCOCC2)cc1,10 µM (active),
O=C(N/N=C/c1ccc(OCc2ccccc2)cc1)c1ccc(O)cc1,inactive,
N#Cc1ccccc1CN1C(=O)S/C(=C/c2cccn2-c2cccc(C(=O)O)c2)C1=O,44.7 µM (active),
Cc1cc(Cl)ccc1OCCCC(=O)Nc1cccc(-n2cnnn2)c1,,-4.08% [at 102 µM]
CCOC(=O)Cc1csc(NC(=O)CSc2nnc(-c3cccnc3)n2Cc2ccco2)n1,inactive,
CCCn1c(SCC(N)=O)nnc1C(C)C,inactive,
Cc1sc2ncnc(N3CCC(C(=O)NNC(=O)c4ccc(F)cc4)CC3)c2c1C,inactive,
CC(CNC(=O)c1nnc(Cc2cccc(F)c2)o1)c1ccccc1 (stereo not given),inactive,
O=C1CC(c2ccc(F)cc2F)c2cc3c(cc2N1)OCO3 (stereo not given),inactive,
CSc1nc(-c2ccc(F)cc2)nc2c1Cc1c(CO)cnc(C)c1O2,inactive,
C=CCOc1cccc(CNn2cn[nH]c2=S)c1,,24.4% [at 0.0925 µM]
CCC(=O)Nc1ccc(-c2ccc(N3CCCCC3)nn2)cc1,inactive,
CCOC(=O)C1=C(CCc2ccccc2)NC(=O)NC1c1ccc2ccccc2c1 (stereo not given),inactive,
